The results in this text go back to PubChem BioAssay (EPA / NIEHS).

Activity calls are given as the source filed them. How the source made its calls: active means hit-call score of the fitted dose curve at least 0.9, where 1 is the maximum; inactive means score below 0.9.

This experiment can be described thus: ATG_M_32_CIS: Attagene CIS-FACTORIAL HepG2 Assay for M32 Transcription Factor (Internal Marker) (AID 2282949).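 Further: background control marker of the multiplexed CIS panel rather than a real target.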 The settings on record: HepG2 Attagene cis-factorial M32 reporter, mRNA; actives raise or lower the signal. As for the experimental part: ATG_CIS is a cell-based, multiplexed-readout assay that uses HepG2, a human liver cell line, with measurements taken at 24 hours after chemical dosing in a 24-well plate.ATG_M_32_CIS is one of 52 assay component(s) measured or calculated from the ATG_CIS assay. It is designed to make measurements of mRNA induction, a form of inducible reporter, as detected with fluorescence intensity signals by Reverse transcription polymerase chain reaction (RT-PCR) and Capillary electrophoresis technology.Data from the assay component ATG_M_32_CIS was analyzed into 1 assay endpoint. This assay endpoint, ATG_M_32_CIS, was analyzed with bidirectional fitting relative to DMSO as the negative control and baseline of activity. Using a type of inducible reporter, measures of mRNA for gain or loss-of-signal activity can be used to understand the background control at the transcription factor-level as they relate to the gene . Furthermore, this assay endpoint can be referred to as a secondary readout, because this assay has produced multiple assay endpoints where this one serves a background control function. To generalize the intended target to other relatable targets, this assay endpoint is annotated to the background measurement intended target family, where the subfamily is internal marker.
Human liver HepG2 cells are transiently transfected with multiple reporter transcription units (MRTUs) in 6-well plates using FuGene 6 reagent (Roche; 3 ml FuGene/1 mg DNA). The MRTU constructs are regulated by a cis-regulating element (promoter). […] A major difference between the CIS and TRANS system is that in CIS activities of endogenous TFs are measured, whereas the TRANS assay evaluates changes in activities of exogenous, chimeric NR-Gal4 proteins. […] At the end of 24 hour incubation, total RNA was isolated using TriZol reagent (Invitrogen). The isolated RNA is then reverse-transcribed using oligo(dT) primer and Mo-MLV reverse transcriptase (Invitrogen) with DNAse I (Ambion) treatment for 30 min. The one-tenth of the produced cDNA was amplified by PCR using Taq DNA polymerase (Invitrogen) and two reporter sequence-specific primers. The PCR products were fluorescently labeled by primer extension with 6-arboxyfluorescein (6-FAM) 5'-labeled reporter sequence-specific primer (2 min at 95 C, 20 s at 68 C and 10 min at 72 C) and these products were digested with 5U of HpaI (New England Biolabs) for 2h at 37 C. The fragments were purified using Qiaquick PCR columns (Qiagen), analyzed on an ABI 3130xL genetic analyzer (Applied Biosystems) with peak positions identified by using a set of X-rhodamine (ROX)-labeled MapMarker1000 molecular weight standards (BioVentures). The raw capillary electrophoresis data was processed using Attagraph software (Attagene).
Regarding `CCCCOCCOP(=O)(OCCOCCCC)OCCOCCCC`, the molecule was called inactive.
Next, `CCOP(=S)(OCC)SCS(=O)(=O)CC`: “inactive”; `Cc1ccc(C(=O)Cl)cc1`: “inactive”; `COCCOCCO`: “inactive”.
Consider `O=C(O)CF`, for which the call was inactive.
Next, `COP(=O)(O)OC`: “inactive”.
Regarding `CNC(=O)Oc1ccc(N(C)C)c(C)c1`, the molecule was classed as inactive.
Next, `NNC(N)=S`: “inactive”; `CC(C)(C)N(NC(=O)c1ccc(Cl)cc1)C(=O)c1ccccc1`: “inactive”; `CC(Cc1ccc(OCC(=O)O)cc1)NCC(O)c1csc(C(F)(F)F)n1` (stereo not given): “inactive”.
With `O=S(=O)(c1ccc(O)cc1)c1ccc(O)cc1`, the result was inactive.
Turning to `COC(=O)C(F)(F)C(F)(F)OC(F)(C(F)(F)F)C(F)(F)OC(F)=C(F)F` (stereo not given), the result was inactive.
Take `C=C(C)C(=O)OCC1CO1` (stereo not given): the molecule was called inactive.
Turning to `ClC(Cl)(Cl)c1ccccc1`, the molecule was called inactive.
Turning to `O=C(O)C(F)(F)OC(F)(F)C(F)(F)OC(F)(F)C(=O)O`, the molecule was called inactive.
Next, `C=CC(=O)OCC(CC)(COC(=O)C=C)COC(=O)C=C`: “inactive”; `CCCCCCCc1ccc(O)cc1`: “inactive”; `O=P(Oc1ccccc1)(Oc1ccccc1)Oc1ccccc1`: “inactive”.
Consider `ClC(Cl)=C(c1ccc(Cl)cc1)c1ccccc1Cl`, for which the call was inactive.
As to `CCCCc1ccc(O)cc1`, the molecule was called inactive.
Regarding `CCOP(=S)(OCC)SCSCC`, the outcome was inactive.
Turning to `CCOc1ccc(C(C)(C)COCc2cccc(Oc3ccccc3)c2)cc1`, the outcome was inactive.
As to `O=[N+]([O-])c1ccc(Cl)c(Cl)c1`, the outcome was inactive.
Consider `N#C/C=C/c1ccccc1`, for which the outcome was inactive.
Next, `Oc1ccccc1Br`: “inactive”; `C=CC(=O)OCC(F)(F)C(F)F`: “inactive”; `FC(F)(F)C(F)(C(F)(F)F)C(F)(F)C(F)(F)CC1CO1` (stereo not given): “inactive”.
For the molecule `CC(C)CBr`, the result was inactive.
Take `O=c1[nH]c2ccccc2c(=O)o1`: the result was inactive.
The same measure for `CCCCN(CC)C(=O)SCCC`: “inactive”.
Turning to `O=C(O)C(F)(OC(F)(F)C(F)(F)C(F)(F)F)C(F)(F)F` (stereo not given), the outcome was inactive.
In the case of `Nc1ccc2ccccc2c1`, the result was inactive.
In the case of `c1nc[nH]n1`, the call was inactive.
With `O=C(O)C(F)(F)OC(F)(F)C(F)(F)OC(F)(F)F`, the outcome was inactive.
With `CCCCC(CC)COP(=O)(Oc1ccccc1)Oc1ccccc1` (stereo not given), the result was inactive.
Next, `CCOP(=O)(O)C(N)=O`: “inactive”; `CCOP(=S)(Oc1ccc([N+](=O)[O-])cc1)c1ccccc1` (stereo not given): “inactive”; `O=[N+]([O-])c1ccccc1`: “inactive”.
As for `O=C(O)C(Cl)Cl`, the call was inactive.
In the case of `CC(Cl)(Cl)C(=O)O`, the molecule was classed as inactive.
